Assay outcomes as filed in PubChem BioAssay.
A selection: hits, their analogues and other compounds. The true share with any hit is near 2.3%.
Bcl-xL primary – Bcl-xL (human) inhibition. Q07817. GST-Bcl-xL / FITC-Bim BH3 peptide fluorescence polarization. inhibition, % at 10.9 µM. hit rate 0.7% among 320,000. AID 2129;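 active means inhibition above the mean of all tested compounds plus 3 SD, cutoff set per campaign, cut at about 30% in these data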;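 further: inhibitors lower millipolarization by displacing the labeled peptide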
Target sequence (Q07817 whole entry, looked up): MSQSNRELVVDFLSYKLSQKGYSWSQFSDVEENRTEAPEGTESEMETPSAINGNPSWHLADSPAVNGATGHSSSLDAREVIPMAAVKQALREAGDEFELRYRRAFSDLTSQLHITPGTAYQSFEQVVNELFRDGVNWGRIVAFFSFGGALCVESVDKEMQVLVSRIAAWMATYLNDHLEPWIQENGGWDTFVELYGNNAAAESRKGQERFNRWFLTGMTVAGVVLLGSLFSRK
Mcl1 Bid PPI – Mcl-1/Bid interaction inhibition; Q07820; TR-FRET Mcl-1/Bid-Dy647 peptide binding, 1536-well; inhibition, % at 21.7 µM; hit rate 0.97% among 220,000;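 active means compounds that cut the binding signal by more than half at the single screening dose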;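 further: His-tagged Mcl-1 with europium anti-His antibody binding Bid BH3 peptide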
Target sequence (Q07820 whole entry, looked up): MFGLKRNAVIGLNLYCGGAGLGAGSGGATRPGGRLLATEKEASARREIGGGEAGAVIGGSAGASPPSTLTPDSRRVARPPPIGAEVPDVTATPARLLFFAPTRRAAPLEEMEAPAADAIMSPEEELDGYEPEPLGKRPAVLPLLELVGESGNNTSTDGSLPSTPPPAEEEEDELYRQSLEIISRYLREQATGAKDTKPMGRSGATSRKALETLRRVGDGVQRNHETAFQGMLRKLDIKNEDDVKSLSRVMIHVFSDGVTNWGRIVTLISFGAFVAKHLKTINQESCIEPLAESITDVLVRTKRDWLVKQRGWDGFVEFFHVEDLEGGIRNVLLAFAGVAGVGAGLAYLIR
MCL1 BIM primary – MCL1-BIM-BH3 interaction inhibition (human); Q07820; GST-MCL1 / FITC-Bim-BH3 fluorescence polarization; inhibition, % at 10.9 µM; hit rate 0.68% among 320,000; AID 2057;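 active means inhibition above the mean inhibition of all tested compounds plus 3 SD, set per campaign, cut at about 40% in these data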;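 further: higher means more loss of mP so more displacement of Bim peptide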
GLD-1 RNA inh – GLD-1-TGE RNA interaction inhibition (C. elegans); AID 2280; Q17339; hit rate 0.44% among 320,000; purified GLD-1 + fluorescein TGE RNA, fluorescence polarization; inhibition, % at 5.96 µM;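 active means percent inhibition above a per-plate cutoff, the plate mean of test compounds plus 3 SD, cut at about 30% in these data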
Mcl-1 Bim block – human Bim-Mcl-1 interaction inhibition | Q07820 | Bead-based flow cytometry, Bim peptide-Mcl-1 binding | inhibition, % at 10 µM | hit rate 0.1% among 190,000 | AID 1009; in the data active means inhibition above about 40%
Mcl1-Noxa inh – disrupts binding of human Mcl-1 to Noxa peptide. AID 1022. inhibition, % at 21.7 µM. Q07820. hit rate 1.5% among 220,000. TR-FRET Mcl-1/Noxa peptide binding, 2 h;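 active means compounds that cut the protein-peptide binding signal by more than 50% relative to plate controls in a single-dose test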;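 further: His-tagged Mcl-1 with rhodamine Noxa BH3 peptide and terbium anti-His antibody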
A number is an active result.

For O=C(CCN1CCCCC1)c1ccccc1 the results were Bcl-xL primary inactive, Mcl1 Bid PPI inactive, MCL1 BIM primary inactive, GLD-1 RNA inh inactive, Mcl-1 Bim block inactive and Mcl1-Noxa inh inactive.
For Cc1cccc(/C=C2\Oc3cc(OS(C)(=O)=O)ccc3C2=O)c1 the results were Bcl-xL primary inactive, Mcl1 Bid PPI inactive, MCL1 BIM primary inactive, GLD-1 RNA inh inactive, Mcl-1 Bim block inactive and Mcl1-Noxa inh inactive.
Screening CS(=O)(=O)Nc1ccc(C(=O)NCCc2ccccc2)cc1 returned Bcl-xL primary 145, Mcl1 Bid PPI inactive, MCL1 BIM primary inactive, GLD-1 RNA inh inactive, Mcl-1 Bim block inactive and Mcl1-Noxa inh inactive.
`COc1cc(/C=N/NC(=O)C2c3ccccc3Oc3ccccc32)ccc1O` gave Bcl-xL primary inactive, Mcl1 Bid PPI inactive, MCL1 BIM primary inactive, GLD-1 RNA inh inactive, Mcl-1 Bim block inactive and Mcl1-Noxa inh 79.
`O=C(Nc1ccc(F)cc1)c1nc[nH]c1C(=O)Nc1ccc([N+](=O)[O-])cc1` gave Bcl-xL primary inactive, Mcl1 Bid PPI 62.3, MCL1 BIM primary inactive, GLD-1 RNA inh inactive, Mcl-1 Bim block inactive and Mcl1-Noxa inh 62.5.
`N#Cc1ccsc1NC(=O)CN1CCN(c2ccc(O)cc2)CC1` gave Bcl-xL primary inactive, Mcl1 Bid PPI inactive, MCL1 BIM primary inactive, GLD-1 RNA inh inactive, Mcl-1 Bim block inactive and Mcl1-Noxa inh 72.
For N#Cc1ccc(-c2cccnc2)nc1SCC(=O)Nc1sc2c(c1C#N)CCC2 the results were Bcl-xL primary inactive, Mcl1 Bid PPI inactive, MCL1 BIM primary inactive, GLD-1 RNA inh inactive, Mcl-1 Bim block inactive and Mcl1-Noxa inh 60.
Screening O=Cc1c(NCCN2CCCC2)c2ccccc2[nH]c1=O returned Bcl-xL primary inactive, MCL1 BIM primary inactive and GLD-1 RNA inh inactive.
For Cc1cc(C)c(C)c(OCCCn2ccnc2)c1 the results were Bcl-xL primary inactive, Mcl1 Bid PPI inactive, MCL1 BIM primary inactive, GLD-1 RNA inh inactive, Mcl-1 Bim block inactive and Mcl1-Noxa inh inactive.
Screening Cc1ccc(NC2CCCN(C(=O)c3cc4ncccn4n3)C2)cc1C (centres undefined) returned Bcl-xL primary inactive, MCL1 BIM primary inactive and GLD-1 RNA inh inactive.
CCC(=O)OC1(C)C(=O)C=C2C=C(CCCCNC(=O)OC(C)(C)C)OC=C2C1=O (centres undefined) was read as Bcl-xL primary inactive, MCL1 BIM primary inactive and GLD-1 RNA inh 50.
For O=[N+]([O-])c1ccc(-c2nc(NCc3ccccc3)c3ccccc3n2)cc1 the results were Bcl-xL primary inactive, Mcl1 Bid PPI inactive, MCL1 BIM primary inactive, GLD-1 RNA inh inactive, Mcl-1 Bim block inactive and Mcl1-Noxa inh 56.
Screening O=C(N/N=C/c1ccc([N+](=O)[O-])o1)c1cc2c(ccc3ccccc32)o1 returned Mcl1 Bid PPI 88, Mcl-1 Bim block inactive and Mcl1-Noxa inh inactive.
Screening CC(=O)Nc1ccc(C2=NNC(=NCC3CCCO3)SC2)cc1 (centres undefined) returned Bcl-xL primary inactive, Mcl1 Bid PPI inactive, MCL1 BIM primary inactive, GLD-1 RNA inh inactive, Mcl-1 Bim block inactive and Mcl1-Noxa inh 61.
CCN(CC)c1ccc(NC2CC(=O)N(CCc3ccc(OC)cc3)C2=O)cc1 (centres undefined) was read as Bcl-xL primary inactive, Mcl1 Bid PPI inactive, MCL1 BIM primary inactive, GLD-1 RNA inh inactive and Mcl1-Noxa inh inactive.
Screening CCN1CCN(C(c2cccs2)C(C)NC(=O)c2cccc(OC)c2)CC1 (centres undefined) returned Bcl-xL primary inactive, MCL1 BIM primary inactive and GLD-1 RNA inh inactive.
N#Cc1c(OCC(=O)c2ccccc2)nc2c(c1-c1ccco1)CCc1ccccc1-2 was read as Bcl-xL primary 34, Mcl1 Bid PPI inactive, MCL1 BIM primary inactive, GLD-1 RNA inh inactive, Mcl-1 Bim block inactive and Mcl1-Noxa inh inactive.
Screening O=C(CSc1nccc(=O)[nH]1)c1ccccc1Br returned Bcl-xL primary inactive, Mcl1 Bid PPI 71, MCL1 BIM primary inactive, GLD-1 RNA inh inactive, Mcl-1 Bim block inactive and Mcl1-Noxa inh inactive.
`S=C1NCN(C2CCCCC2)CN1CCc1ccccc1` gave Bcl-xL primary inactive, Mcl1 Bid PPI inactive, MCL1 BIM primary inactive, GLD-1 RNA inh inactive and Mcl1-Noxa inh inactive.
`CCN(CC)S(=O)(=O)c1ccc(N2CCOCC2)c(NC(=O)c2c3c(nc4ccccc24)CCC3)c1` gave Bcl-xL primary inactive, Mcl1 Bid PPI inactive, MCL1 BIM primary inactive, GLD-1 RNA inh inactive, Mcl-1 Bim block inactive and Mcl1-Noxa inh 91.0.
`O=C(Cc1cccs1)Nc1ccc(-c2nnn(CC(=O)N3CCOCC3)n2)cc1` gave Bcl-xL primary inactive, Mcl1 Bid PPI inactive, MCL1 BIM primary inactive, GLD-1 RNA inh inactive, Mcl-1 Bim block inactive and Mcl1-Noxa inh 56.
For C#CCOCCOCCOCCNc1nc(N2CCN(C(=O)[C@H](CCCCN)n3cc(C(N)CO)nn3)CC2)nc(N2CCN(C(=O)[C@H](CCC(=O)O)n3cc(C(N)CC(C)C)nn3)CC2)n1 (some centres undefined) the results were Mcl1 Bid PPI inactive and Mcl1-Noxa inh inactive.
For CCOc1cc(/C=C2\SC(=S)N(C(C(=O)O)c3ccccc3)C2=O)ccc1O (centres undefined) the results were Bcl-xL primary inactive, Mcl1 Bid PPI 50.6, MCL1 BIM primary inactive, GLD-1 RNA inh inactive and Mcl1-Noxa inh 51.4.
For CCCONC(=O)Nc1ccccc1[N+](=O)[O-] the results were Bcl-xL primary inactive, Mcl1 Bid PPI 66, MCL1 BIM primary inactive, GLD-1 RNA inh inactive, Mcl-1 Bim block inactive and Mcl1-Noxa inh inactive.
Screening CCOCCn1c(=O)c2c(nc3n2CCCN3CCc2ccccc2)n(C)c1=O returned Bcl-xL primary inactive, MCL1 BIM primary inactive and GLD-1 RNA inh inactive.
`CCCNC(=O)c1ccc(Cn2c(=S)[nH]c3c([nH]c4ccc(OC)cc43)c2=O)cc1` gave Bcl-xL primary inactive, Mcl1 Bid PPI inactive, MCL1 BIM primary inactive, GLD-1 RNA inh inactive, Mcl-1 Bim block inactive and Mcl1-Noxa inh 60.
For N#C/C(=C\c1cc(Cl)c(OCc2ccc(Cl)cc2)c(Cl)c1)C(N)=O the results were Bcl-xL primary inactive, Mcl1 Bid PPI inactive, MCL1 BIM primary inactive, GLD-1 RNA inh inactive and Mcl1-Noxa inh inactive.
CCOC(=O)N1CCC(NC(=O)C2CCN(S(=O)(=O)N3CCCC3)CC2)CC1 was read as Bcl-xL primary inactive, Mcl1 Bid PPI inactive, MCL1 BIM primary inactive, GLD-1 RNA inh inactive, Mcl-1 Bim block inactive and Mcl1-Noxa inh inactive.
Screening CNC(=O)C(=O)NCCN1CCN(C(=O)c2ccc([N+](=O)[O-])cc2)CC1 returned Bcl-xL primary inactive, Mcl1 Bid PPI 91, MCL1 BIM primary inactive, GLD-1 RNA inh inactive, Mcl-1 Bim block inactive and Mcl1-Noxa inh inactive.
For Cc1sc2nc(COC(=O)c3cccc(S(=O)(=O)N(C)c4ccccc4)c3)[nH]c(=O)c2c1C the results were Bcl-xL primary 39, Mcl1 Bid PPI inactive, MCL1 BIM primary inactive, GLD-1 RNA inh inactive, Mcl-1 Bim block inactive and Mcl1-Noxa inh inactive.
For Oc1ccc(-c2csc(Nc3ncccn3)n2)cc1O the results were Mcl1 Bid PPI inactive, Mcl-1 Bim block inactive and Mcl1-Noxa inh 87.
For COc1ccc(NC2c3ncccc3C(=O)N2Cc2cccs2)cc1 (centres undefined) the results were Bcl-xL primary inactive, Mcl1 Bid PPI inactive, MCL1 BIM primary inactive, GLD-1 RNA inh inactive, Mcl-1 Bim block inactive and Mcl1-Noxa inh inactive.
